Test results as given in PubChem BioAssay (NCATS).
“And” between values parts separate entries of the source, which are not always exact repeats. Equal values may be shown once. Results filed as inconclusive are left out. The source made the active and inactive calls. Calls come from the whole dose curve.

The compounds below were run against Bile acid receptor (Homo sapiens) (UniProt Q96RI1) (assay: qHTS assay for small molecule agonists of farnesoid X receptor signaling (AID 588527;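 note: series mostly up to about 77 µM; 0% = vehicle basal and 100% = reference agonist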)). Details: HEK293T FXR-UAS-bla, beta-lactamase ratio, 16 h; stronger effect = higher value.
Bile acid receptor (Homo sapiens), sequence (Q96RI1 whole entry, looked up): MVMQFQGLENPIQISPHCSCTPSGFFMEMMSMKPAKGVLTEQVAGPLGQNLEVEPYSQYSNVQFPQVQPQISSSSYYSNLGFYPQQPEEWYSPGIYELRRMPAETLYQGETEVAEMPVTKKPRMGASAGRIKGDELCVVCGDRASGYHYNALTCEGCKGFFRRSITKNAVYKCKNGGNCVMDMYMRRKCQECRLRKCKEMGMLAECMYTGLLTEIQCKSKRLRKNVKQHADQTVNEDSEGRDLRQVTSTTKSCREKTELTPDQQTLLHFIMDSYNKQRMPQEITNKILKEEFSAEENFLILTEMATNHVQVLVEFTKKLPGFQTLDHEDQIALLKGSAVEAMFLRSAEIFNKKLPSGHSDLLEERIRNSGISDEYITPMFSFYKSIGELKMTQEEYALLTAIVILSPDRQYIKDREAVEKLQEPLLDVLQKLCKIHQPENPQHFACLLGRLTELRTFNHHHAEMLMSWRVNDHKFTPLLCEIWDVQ
Text: NIH Chemical Genomics Center [NCGC] U.S. Environmental Protection Agency [EPA] National Institutes of Environmental Health Sciences [NIEHS] National Toxicology Program [NTP] NCGC Assay Overview The farnesoid-X-receptor (FXR), a nuclear hormone receptor is highly expressed in liver, intestine, kidney and adrenal cortex. Natural ligands of FXR are the bile acids (Cholic acid, Chenodeoxy cholic acid etc). It is an important regulator of diverse metabolic pathways, including the bile acid homeostasis, lipid and glucose metabolisms. FXR regulates the expression of target genes by binding either as a monomer or as a heterodimer with RXR (retinoid X receptor). As FXR regulates a large number of target genes involved in bile acid, lipoprotein and glucose metabolisms, it is a potential pharmacological target for bile acid and lipid disorders. Thus screening environmental chemicals on FXR signaling can be used for the studies focused on metabolic syndrome, hepatic and intestinal toxicity etc.
NCGC Assay Protocol Summary Using a beta-lactamase reporter-gene under control of Farnesoid X receptor (FXR) response element, a cell-based assay [GeneBLAzer FXR-UAS-bla assay developed by Invitrogen] was used to measure FXR ligands signaling. GeneBLAzer FXR-UAS-bla HEK293T cells were used with assay medium containing 10% dialyzed FBS. The assay was performed in clear bottom black Greiner 1536-well plates. Chenodeoxycholic acid and Guggulsterone were used in the screen as agonist and antagonist positive controls respectively. Library compounds were measured for their ability to stimulate the reporter gene activity. Compounds were screened in a titration series in 1536-well format. […] Data was normalized relative to Chenodeoxycholic acid control (100 uM, 100%), and DMSO only wells (basal, 0%). Concentration-response titration points for each compound were fitted to the Hill equation yielding concentrations of half-maximal stimulation (EC50) and maximal response (efficacy) values. qHTS protocol for FXR beta-lactamase assay in agonist mode [Step] [Parameter] [Value] [Description] 1. Reagent; 6 uL; 5000 cells/well 2. Incubation; 37 C for 5-7 hrs 3. Compounds; 23 nL; 0.59 nM to 92 uM 4. Controls (Chenodeoxycholic acid); 23 nL, - One column with dose response, start 200 uM, 1:2 dilutions in duplicates - Final concentrations of 100 uM and 60 uM in two columns 5. Incubation; 37 C for 16 hrs 6. Detection reagent; 1 uL of CCF4-dye 7. Incubation; RT for 2 hrs 8. Detection; Fluorescence; Envision plate reader
`CC(=O)NNc1ccccc1` was tested, and the activation was -3.51% (inactive).
In the case of `CC(C)(Cl)[N+](=O)[O-]`, the activation is reported as 0.224% (inactive).
`Brc1ccc(Oc2ccc(Br)cc2Br)c(Br)c1` was tested, and the activation was -1.06% (inactive).
`CCC[N+](=O)[O-]` was tested, and the activation was 2.98% (inactive).
In the case of `O=C(Cl)c1ccccc1F`, the activation is reported as 2.29% (inactive).
For `CCOC(=O)CBr`, the activation was 0.321% (inactive).
`CC(C)OS(C)(=O)=O` was tested, and the activation was -3.78% (inactive).
With `NNC(N)=S` the activation was -2.79% (inactive).
In the case of `CCN(N=O)C(N)=O`, the activation is reported as -1.35% (inactive).
In the case of `Oc1cccc(Cl)c1`, the activation is reported as 2.65% (inactive).
For `O=C(O)c1cccc(Cl)c1`, the activation was 2.01% (inactive).
`CCOP(=S)(OCC)Oc1nc(Cl)c(Cl)cc1Cl` was tested, and the activation was -1.55% (inactive) [middle of 4 runs].
In the case of `Cc1ccc(N)cc1C`, the activation is reported as 1.96% (inactive).
`OCCCCO` was tested, and the activation was -2.93% (inactive).
With `C(CCOCC1CO1)COCC1CO1` (stereo not given) the activation was -2.57% (inactive).
For `CCCC[N+](=O)[O-]`, the activation was -0.886% (inactive).
`Nc1c(Cl)cc([N+](=O)[O-])cc1Cl` was tested, and the activation was -3.3% (inactive) and 0.0652% (inactive).
In the case of `CC(C)(OOC(C)(C)c1ccccc1)c1ccccc1`, the activation is reported as 3.57% (inactive) and 3.43% (inactive).
With `CCCCOCC1CO1` (stereo not given) the activation was -3.01% (inactive).
With `Cc1cc(C)cc(OP(=O)(Oc2cc(C)cc(C)c2)Oc2cc(C)cc(C)c2)c1` the activation was 0.362% (inactive).
`O=[N+]([O-])c1cc(Cl)c(Cl)c(Cl)c1` was tested, and the activation was -2.43% (inactive).
With `O=C(O)C(Br)Br` the activation was -1.44% (inactive).
For `Nc1ccc(Cc2ccc(N)cc2)cc1`, the activation was -2.78% (inactive) and 3.63% (inactive).
With `CC(C)[N+](=O)[O-]` the activation was -1.29% (inactive).
`NC1CCC(CC2CCC(N)CC2)CC1` (stereo not given) was tested, and the activation was -0.153% (inactive) and 0.847% (inactive).
In the case of `Oc1cc(Cl)c(Cl)c(Cl)c1`, the activation is reported as 3.7% (inactive).
For `C=CCBr`, the activation was -2.82% (inactive).
`c1ccc(NNc2ccccc2)cc1` was tested, and the activation was 1.06% (inactive) and 0.0431% (inactive).
In the case of `Nc1c(Br)cc([N+](=O)[O-])cc1[N+](=O)[O-]`, the activation is reported as 0.276% (inactive).
For `Cc1cccc(C)c1N`, the activation was -1.75% (inactive).
With `O=[N+]([O-])c1ccc2c3c(cccc13)CC2` the activation was -0.314% (inactive) and -0.559% (inactive).
`BrCC(Br)(Br)Br` was tested, and the activation was -2.57% (inactive).
`N#CC(Cl)(Cl)Cl` was tested, and the activation was -1.65% (inactive).
In the case of `N#CCCC#N`, the activation is reported as -0.443% (inactive).
For `Cc1cc(Cl)ccc1O`, the activation was -2.04% (inactive).
With `CCCCOC(C)=O` the activation was 1.21% (inactive).
For `CN(C)N=O`, the activation was -0.99% (inactive).
`CCCN(CCC)c1c([N+](=O)[O-])cc(C(F)(F)F)cc1[N+](=O)[O-]` was tested, and the activation was 1.13% (inactive).
In the case of `CN1CSC(=S)N(C)C1`, the activation is reported as 0.811% (inactive) and -0.41% (inactive).
For `ClC(Cl)C(Cl)Cl`, the activation was -2.53% (inactive).
